RGS4-Gao reg = human RGS4-Galphao interaction regulation. P09471. Multiplexed bead flow cytometry, RGS4-Galphao binding; actives lie on both sides. binding response (% of control), % at 10 µM. 220,000 tested, 0.33% active. AID 1415; in the data active = binding response below about 49% or above about 150%; inactive = in between;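 note: fluorescent Galphao activated with aluminum fluoride binding bead-coupled RGS4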
Target sequence (P09471 whole entry, looked up): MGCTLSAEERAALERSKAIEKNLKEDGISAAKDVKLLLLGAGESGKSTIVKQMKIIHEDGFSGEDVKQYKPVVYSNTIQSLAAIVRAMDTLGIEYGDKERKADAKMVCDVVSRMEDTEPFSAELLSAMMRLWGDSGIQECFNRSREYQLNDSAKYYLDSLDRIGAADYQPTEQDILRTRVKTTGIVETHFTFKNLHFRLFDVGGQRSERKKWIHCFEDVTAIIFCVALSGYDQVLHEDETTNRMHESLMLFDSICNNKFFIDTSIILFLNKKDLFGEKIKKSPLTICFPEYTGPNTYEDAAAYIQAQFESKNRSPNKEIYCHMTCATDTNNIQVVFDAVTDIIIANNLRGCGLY
RGS8-Gao = regulators of human RGS8-Galphao interaction; response (percent of control binding), % at 10 µM; AID 1423; P09471; multiplexed bead flow cytometry, RGS8-Galphao binding; actives lie on both sides; 220,000 tested, 0.34% active; in the data active = response below about 60% or above about 140%; inactive = in between;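 note: Galphao activated as the GDP aluminium fluoride complex binding bead-coupled RGS8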
RGS7-Gao = regulators of human RGS7-Galphao interaction; Multiplexed bead flow cytometry, RGS7-Galphao binding; actives lie on both sides; binding response (% of control), % at 10 µM; 220,000 tested, 0.35% active; AID 1439; in the data active = binding response below about 49% or above about 150%; inconclusive = no clear call, values can overlap the other calls; inactive = in between;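 note: fluorescent Galphao held in activated GDP-AlF4 state binding bead-coupled RGS7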
RGS16-Gao = regulators of human RGS16-Galphao interaction | bead-based flow cytometry RGS16-Galphao binding, fluorescence; actives lie on both sides | O15492+P09471 | binding response (% of control), % at 10 µM | 220,000 tested, 0.38% active;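 note: Galphao activated by GDP with aluminum fluoride before binding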
GSH fluor = GSH bead compound fluorescence profile. GSH beads flow cytometry, compound fluorescence 488/530 nm; hits give high values. fluorescence (KMESF) at 10 µM. 190,000 tested, 0.25% active. AID 1776; in the data active = fluorescence above about 89;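 note: glutathione beads carrying GST-tagged Bcl family fusion proteins plus one bare bead set; values are compound well signal with DMSO vehicle wells as background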
Avidin fluor = avidin bead compound fluorescence profile | Avidin beads, compound fluorescence 488/530 nm, flow cytometry; hits give high values | fluorescence (KMESF) at 10 µM | 220,000 tested, 0.38% active | AID 1775; in the data active = fluorescence above about 47
RGS-Gao = RGS4-Galphao interaction regulator (human); multiplexed bead flow cytometry, RGS–Galpha-o binding; shares compounds with RGS16-Gao; RGS4–Galpha-o binding response, % at 10 µM; 1,600 tested, 99% active;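 note: fluorescently labeled Galpha-o bound to GDP with aluminium fluoride binding biotinylated RGS beads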
Avidin counter = biotin-avidin bead binding disruption counter-screen; shares compounds with RGS16-Gao; streptavidin beads, fluorescein-biotin binding, flow cytometry; inhibition, % at 10 µM; 1,700 tested, under 10 active; AID 1783;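 active = inhibition above 50%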;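 note: median green fluorescence of gated singlet beads compared with DMSO control wells; 0% = DMSO wells and 100% = complete loss of bead fluorescence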
RGS8-Gao single = RGS8-Galphao interaction regulation, single point confirmation. 1,700 tested, 3% active. bead-based flow cytometry RGS8-Galphao binding, fluorescence; actives lie on both sides. binding response (% of control), % at 10 µM. shares compounds with RGS16-Gao; in the data active = binding response below about 72% or above about 130%; inactive = in between;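 note: Galphao activated as GDP AlF4 complex before binding bead RGS8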
RGS7-Gao single = confirmation of regulators of human RGS7-Galphao interaction; AID 1837; bead-based flow cytometry RGS7-Galphao binding; actives lie on both sides; shares compounds with RGS16-Gao; 1,700 tested, 7.8% active; response (percent of control binding), % at 10 µM; in the data active = response below about 75% or above about 130%; inactive = in between;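 note: fluorescent Galphao activated with GDP and aluminum fluoride binding bead-coupled RGS7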
RGS16-Gao single = RGS16-Galphao interaction regulation, single point confirmation; shares compounds with RGS16-Gao; 1,700 tested, 4% active; bead-based flow cytometry, RGS16-Galphao binding; actives lie on both sides; AID 1838; response (% of control binding), % at 10 µM; in the data active = response below about 74% or above about 130%; inactive = in between;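 note: Galphao activated as the GDP aluminium fluoride complex binding bead-coupled RGS16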
RGS4-Gao single = confirmation of regulators of human RGS4-Galphao interaction | AID 1840 | 1,700 tested, 4% active | binding response (% of control), % at 10 µM | shares compounds with RGS16-Gao | RGS4-Galphao binding, multiplexed bead flow cytometry; actives lie on both sides; in the data active = binding response below about 74% or above about 130%; inactive = in between
RGS19-Gao single = confirmation of regulators of human RGS19-Galphao interaction; shares compounds with RGS16-Gao; bead-based flow cytometry RGS19-Galphao binding; actives lie on both sides; response (percent of control binding), % at 10 µM; 1,700 tested, 5% active; AID 1841; in the data active = response below about 50% or above about 160%; inactive = in between;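 note: 100% = no compound control and 0% = blank background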
Target sequence (P09471 whole entry, looked up): as above
Target sequence (P49795 whole entry, looked up): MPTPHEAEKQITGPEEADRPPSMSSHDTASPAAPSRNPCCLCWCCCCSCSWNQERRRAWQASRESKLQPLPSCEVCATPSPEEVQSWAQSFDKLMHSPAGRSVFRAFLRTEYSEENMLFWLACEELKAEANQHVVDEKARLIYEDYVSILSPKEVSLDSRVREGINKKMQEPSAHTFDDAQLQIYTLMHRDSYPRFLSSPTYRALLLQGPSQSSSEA
* marks the source's active call; other numbers are inactive results; ? = inconclusive; . = not tested or not shown; [ ] = remark or other dose. Compounds with a hit are over-represented: about 1.2% of the library has one in this group of screens. Unless noted, the rule behind the calls is not given here.

SMILES	RGS4-Gao reg	RGS8-Gao	RGS7-Gao	RGS16-Gao	GSH fluor	Avidin fluor	RGS-Gao	Avidin counter	RGS8-Gao single	RGS7-Gao single	RGS16-Gao single	RGS4-Gao single	RGS19-Gao single
O=C(CCc1ccccc1)NNC(=O)c1ccc(NC(=O)c2ccccc2)cc1	82	77	85	2.7*	10	4	82*	-2	99	91	96	94	92
C#CCOC(=O)C(NC(=O)c1ccccc1)=C(C)C	78	83	90	-38*	40	0	78*	1	103	102	102	102	101
CC(=O)c1sc2nc(-c3cccs3)cc(C(F)(F)F)c2c1N	95	98	100	95	28	25	.	.	.	.	.	.	.
O=C(NNc1cc(N2CCOCC2)nc(N2CCOCC2)n1)c1ccc(Cl)cc1Cl	21*	23*	12*	10*	9	0	.	-1	93	88	91	91	89
CS(=O)(=O)NCCOc1ccc(S(=O)(=O)NCCOc2ccccc2)cc1	102	101	?	98	11	10	.	.	.	.	.	.	.
CC(=O)Nc1ccc(NC(=O)CSc2nnc(-c3ccco3)o2)cc1	100	101	104	104	11	21	.	.	.	.	.	.	.
CC(/C=C1\SC(=O)N(CCCC(=O)O)C1=O)=C\c1ccccc1	165*[activator]	132	160*[activator]	83	13	2	.	-1	101	98	97	98	104
CCOc1ccc2nc(N3CCCC(C(=O)NCC4CCCO4)C3)sc2c1 (stereo unspecified)	106	104	?	104	.	4	.	.	.	.	.	.	.
CC1(C)CC(=O)C(C=NCC(N)=O)=C(O)C1	147	146*[activator]	149	151	32	12	147*	.	.	.	.	.	.
CCOC(=O)N1CCC(NC(=O)CSc2cc(=O)n(C)c3ccccc23)CC1	110	140*[activator]	111	241	28	11	110*	-9	109	113	109	112	114
Cc1ccccc1/C=C/c1nc2ccccc2c(=O)[nH]1	7.3*	42*	?	14*	.	0	.	-2	102	100	102	102	108
O=C(COC(=O)c1ccc2ccccc2c1O)NCC(F)(F)F	103	102	?	104	.	4	.	.	.	.	.	.	.
CN(c1ccccc1C(=O)O)S(=O)(=O)c1ccc2c3c(cccc13)C(=O)N2	96	100	96	94	18	19	.	.	.	.	.	.	.
C=CCn1c(Cc2ccccc2)n[nH]c1=S	96	66	93	9.3*	13	8	96*	-1	103	107	101	106	112
COc1ccc(CC(=O)OCC(=O)NCc2ccccc2Cl)cc1OC	160*[activator]	159*[activator]	162*[activator]	176*[activator]	15	22	.	0	104	96	104	97	99
COC(=O)c1ccc(NC(=O)C2CCN(C(=O)c3cc(OC)c(OC)c(OC)c3)CC2)cc1	276*[activator]	.	137	.	35	.	.	-2	103	106	103	100	107
Cc1cc(C)c(S(=O)(=O)/N=C2/C=C(Sc3ncn[nH]3)C(=O)c3ccccc32)cc1C	90	60	84	-0.4*	22	5	90*	.	.	.	.	.	.
COc1ccc(NS(=O)(=O)c2cc([N+](=O)[O-])ccc2N/N=C\c2c(C)[nH]c3ccccc23)cc1	151*[activator]	110	136	145	19	51*	.	0	101	159*[activator]	117	128*[activator]	199*[activator]
Nc1ccc2oc3ccc(N)cc3c(=O)c2c1	5.6*	44*	-13*	54	8	0	.	3	104	104	106	110	106
CCOC(=O)c1cccc(NC(=O)Cn2c(CC(=O)NC)nc3ccccc32)c1	172*[activator]	122	116	191*[activator]	10	18	.	-2	102	109	105	105	117
O=C(Nc1c(C(=O)Nc2ccccc2)cnn1-c1ccccc1)c1ccco1	93	89	93	58	5	4	.	.	.	.	.	.	.
CCN(CC(=O)Nc1ccc2c(c1)OCCO2)c1ccc(S(=O)(=O)N2CCOCC2)cn1	80	90	84	-83*	5	2	80*	1	102	103	99	102	112
O=C(Cc1ccccc1)N/N=C/c1cccs1	104	103	106	102	25	4	.	.	.	.	.	.	.
CCC(C)(C)C(=O)Nc1cccc(Cl)c1C	110	104	99	107	13	9	.	.	.	.	.	.	.
Cc1ccc(NC(=S)N2CCN(C)CC2)c(C)c1	107	115	105	186*[activator]	13	10	107*	1	102	105	103	103	121
SMILES	RGS4-Gao reg	RGS8-Gao	RGS7-Gao	RGS16-Gao	GSH fluor	Avidin fluor	RGS-Gao	Avidin counter	RGS8-Gao single	RGS7-Gao single	RGS16-Gao single	RGS4-Gao single	RGS19-Gao single
COc1cc(OC)cc(C(=O)N[C@H](C(=O)OCC(=O)Nc2ccc(F)c(F)c2F)C(C)C)c1	98	100	?	102	14	8	.	.	.	.	.	.	.
Cc1ccc(S(=O)(=O)n2[nH]c(=O)cc2N)cc1	101	101	103	100	20	7	.	.	.	.	.	.	.
O=C(COC(=O)C1CC2C=CC1C2)Nc1ccccc1F (stereo unspecified)	102	102	105	101	10	9	.	.	.	.	.	.	.
CCN(CC)CCC(c1ccc(N(C)C)cc1)c1c(O)cc(OC)cc1OC (stereo unspecified)	106	104	?	100	.	8	.	.	.	.	.	.	.
NS(=O)(=O)c1ccc2nc(NC(=O)c3ccncc3)sc2c1	102	101	105	93	17	11	.	.	.	.	.	.	.
Cc1ccccc1N(CC(=O)Nc1ccccc1C(=O)NCc1ccco1)S(=O)(=O)c1ccccc1	99	102	97	102	10	4	.	.	.	.	.	.	.
CCCOC(=O)c1ccc(NC(=O)c2ccccc2OC)cc1	104	99	103	103	70	13	.	.	.	.	.	.	.

Screens deposited in PubChem BioAssay by NMMLSC.
